Assay outcomes as filed in PubChem BioAssay.
Dicer processing: inhibitors of Dicer pre-microRNA processing, primary screen, biochemical, cat-ELCCA, chemiluminescence | hit rate 6% among 47,000 | z-score at 25 µM | cat-ELCCA pre-miR-21 Dicer processing; active compounds read high; in the data active means z-score above about 3, passing the limit was not always enough;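 further: higher signal means more uncleaved substrate so more Dicer inhibition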
Of the large screens only hits and unclear results are named; the others gave an inactive call. Only a selection was taken, and hits are over-represented in it overall.

CCOC(=O)NC(NCCc1ccc(OC)cc1)(C(F)(F)F)C(F)(F)F	none
Cc1ccc(NS(=O)(=O)c2ccc(Cl)cc2)c([N+](=O)[O-])c1	none
Cc1ccc(/C=c2\sc3nc4ccccc4n3c2=O)cc1	none
COc1cccc(C2Oc3ccccc3C3CC(c4ccccc4O)=NN32)c1 (stereo not given)	none
Cc1ccc(C(C)C)cc1C(=O)CC1(O)C(=O)Nc2ccc(Cl)cc21 (stereo not given)	none
COc1cccc(=O)c2c(C)n(CC(=O)c3ccccc3)c(C)c12	Dicer processing 3.2
CSC1=NCC(=O)N1CCc1c[nH]c2ccccc12	none
COc1ccc(S(=O)(=O)N2CCCN(S(=O)(=O)c3ccc(OC)cc3C)CC2)c(C)c1	Dicer processing 3
CCC(=O)N1c2ccccc2N=C(c2ccccc2)CC1c1ccccc1 (stereo not given)	none
c1ccc2c(CN3CCN(Cc4ccncc4)CC3)c[nH]c2c1	none
COc1ccc(CN2C(=O)c3oc4ccc(C)cc4c(=O)c3C2c2ccc(O)c(OC)c2)cc1 (stereo not given)	none
CCc1ccc(C2C(C(=O)OCC3CCCO3)=C(C)NC3=C2C(=O)CCC3)cc1 (stereo not given)	none
CCOC(=O)c1cnc(C(F)(F)F)nc1Sc1n[nH]c(-c2cc(Cl)cc(Cl)c2)n1	none
CC1CCCC(N2CCN(Cc3ccc(Cl)cc3)CC2)C1 (stereo not given)	none
CCNC(=S)Nc1ccc(Cl)cc1Cl	none
CCOC(=O)c1cccc(CSC(=N)N)c1	none
CN=C(N)NCCC[C@H](N)C(=O)O	none
CCc1ccc(C(Nc2ccccn2)c2ccc3cccnc3c2O)cc1 (stereo not given)	none
CCCn1c(NCc2cc(C)ccc2O)nc2ccccc21	none
O=C(NCc1ccccc1F)NC1CCCCC1	none
Cn1c(=O)c2c(nc(NCc3ccco3)n2C)n(C)c1=O	none
CN(C)/C=C(\C(=O)c1cccc(C(F)(F)F)c1)c1nnnn1-c1ccccc1	none
O=C(Nc1cccc(Cl)c1)Nc1nc(-c2ccc(OC(F)(F)F)cc2)no1	none
Cc1cc(NC(=O)c2sc3ccccc3c2Cl)cc(-c2nc3ncccc3o2)c1O	none
Cc1cccc(C)c1OCC(O)Cn1c(C)[n+](C)c2ccccc21 (stereo not given)	none
N#Cc1nc(COc2ccccc2Cl)oc1N1CCOCC1	none
Cc1cccc(NS(=O)(=O)c2ccc3c4c(cccc24)C(=O)N3)c1C	none
FC(F)(F)c1c2c(nc3cc(-c4ccc(Cl)cc4)nn13)-c1ccccc1C2	none
Cn1nc(C(C)(C)C)c(NC(=O)c2cccnc2)c1C(C)(C)C	none
COc1ccc(S(=O)(=O)NCc2ccc3c(c2)OCO3)cc1	none
Cc1onc(-c2c(Cl)cccc2Cl)c1C(=O)Nc1ccc2[nH]cc(C#N)c2c1	none
Cc1cc(-c2nnc(SCC(=O)c3ccc(C(C)(C)C)cc3)o2)no1	none
COc1ccc(C2SCCN2S(=O)(=O)c2cccc(C)c2)cc1 (stereo not given)	Dicer processing 6.16
O=C(Cn1c(-c2cncs2)nc2ccccc21)Nc1ccc2c(c1)OCCO2	Dicer processing 4.2
CC1=C(C(=O)Nc2ccccc2)C(c2ccccc2)C2=C(N1)c1ccccc1C2=O (stereo not given)	none
CCc1ccc(Oc2c(C(F)(F)F)oc3cc(OCC(=O)OC)ccc3c2=O)cc1	none
Cc1ccc(C(Nc2cccc(C)n2)c2ccc3cccnc3c2O)cc1 (stereo not given)	Dicer processing 17
Cc1cccn2cc(-c3ccc(NS(=O)(=O)c4ccc(Cl)cc4)cc3)nc12	Dicer processing 6
Cc1ccc(C2C=C(c3ccc(Cl)cc3)Nc3nc(NS(C)(=O)=O)nn32)cc1 (stereo not given)	none
O=C1Nc2ccccc2C1=NCCCN=C1C(=O)Nc2ccccc21	none
COC(=O)C1=NN(c2ccccc2)C(=O)/C1=C\N(C)C	none
CCCC(=O)N(c1ccc2oc(=O)sc2c1)S(=O)(=O)c1ccc(Cl)cc1	none
CSc1nn(-c2ccccc2)cc1-c1noc(-c2ccc(Cl)cc2Cl)n1	none
O=C(CSc1nnc2scc(-c3ccccc3)n12)Nc1nsc(-c2ccccc2)n1	none
c1ccc2c(CC3=NCCN3)cccc2c1	none
FC(F)(F)c1cccc(NNC(=S)Nc2ccccc2)c1	none
CCCn1c(NCc2nc3ccccc3n2C)nc2ccccc21	none
N#CCC(=O)NNC(=S)Nc1ccc(F)cc1	Dicer processing 3.3
CSc1ssc(=Nc2ccc(F)c(F)c2)c1-c1ccccc1	Dicer processing 3.6
c1ccc(CNc2ncnc3sc4c(c23)CCCC4)cc1	none
O=C(OCc1nc2ccccc2s1)c1ccc([N+](=O)[O-])o1	none
Cc1cc2n(n1)C(c1ccsc1)Nc1c(C)cccc1-2 (stereo not given)	none
Cc1ccc(I)c(C(=O)OCC(=O)c2ccc(Br)cc2)c1	none
N#C/C(=C\N1CCN(Cc2ccccc2)CC1)S(=O)(=O)c1ccccn1	none
Cc1ccc(C(=O)CC2(O)C(=O)Nc3ccccc32)cc1 (stereo not given)	none
N#Cc1cn(-c2ccc(OC(F)(F)F)cc2)c(=O)[nH]c1=O	none
COc1ccc(CN2CCN(Cc3ccc4c(c3)OCO4)CC2)c2ccccc12	none
COc1c(/C=C(\NC(C)=O)C(=O)O)cccc1OC1CCCC1	none
COc1ccc(-c2cc(C(F)(F)F)nc(SCC(=O)N3CCCC3)n2)cc1	none
N#Cc1c(-c2ccccc2)nc(SCc2ccccc2Cl)[nH]c1=O	none
O=C(O)c1ccc(N2C(=O)c3cccnc3C2=O)cc1	Dicer processing 4.45
CCc1ccc(-c2nc3cc(NS(=O)(=O)c4ccccc4)ccc3o2)cc1	none
COc1cc(C2C(C(=O)OC(C)C)=C(C)NC3=C2C(=O)CC(C)(C)C3)cc(Cl)c1O (stereo not given)	none
CN(C)CCN1C(=O)C(=O)/C(=C(\O)c2ccc(F)cc2)C12C(=O)N(C)c1ccccc12 (stereo not given)	none
CC1CCC(C)N1c1cc(C(F)(F)F)cc(C(F)(F)F)c1 (stereo not given)	none
Oc1ccccc1C1=Nn2c(nnc2-c2ccc(Cl)cc2)SC1	none
COCCNC(=O)c1cc2n(n1)C(C(F)(F)F)CC(c1ccco1)N2 (stereo not given)	none
CCOc1ccc(S(=O)(=O)N2CCSC2c2ccc(OC)c(OC)c2)cc1 (stereo not given)	Dicer processing 3.3
C[C@H]1O[C@@H](n2cc(F)c(=O)[nH]c2=O)[C@H](O)[C@@H]1O	Dicer processing 3.1
Clc1ccc(C2=NC(c3ccc(Cl)c(Cl)c3)NN2)cc1 (stereo not given)	none
Cc1ccc(S(=O)(=O)NC(C)(C)CO)cc1-c1nnc2c3ccccc3c(C)nn12	none
CNC(=O)Cc1sc2ccc(Cl)cc2c1C	none
CCOC(=O)c1c(N(C)S(C)(=O)=O)sc(C)c1C	Dicer processing 3.6
CCCCCN1C(=O)c2cccc3cccc(c23)C1=O	none
COc1ccc(C2CC(C(F)(F)F)n3nc(C(=O)NC4CCCCC4)c(Cl)c3N2)cc1OC (stereo not given)	none
Cn1c2c(c(=O)n(C)c1=O)C(c1cccc(OC(=O)c3ccccc3)c1)C1=C(N2)c2ccccc2C1=O (stereo not given)	none
O=C(COC(=O)c1ccc(F)c(Cl)c1)c1ccc(Cl)cc1	none
Cc1nc(-c2ccc(C(N)=O)cc2)ncc1-c1nsc(Nc2ccccc2)n1	none
CC12CN3CC(c4ccccc4)(CN(C1)C3c1ccc(OCc3ccccc3)cc1)C2=O (stereo not given)	none
O=C(NCc1ccc(-n2cccn2)cc1)c1cnn2c1NC(c1ccco1)CC2C(F)(F)F (stereo not given)	none
COc1ccc(S(=O)(=O)NCCSc2nnnn2-c2ccccc2)cc1OC	none
CCc1ccnc(NC(=O)NS(=O)(=O)c2ccc(C)cc2)c1	Dicer processing 5.1
COC(=O)c1cnc(S(=O)CC#N)n1C (stereo not given)	none
COc1ccc(/C=C/c2nc(-c3ccc(C)cc3)no2)cc1OC	Dicer processing 3.8
CCCCN(c1nc(C)cc(OC)n1)S(=O)(=O)c1ccc(C)cc1	none
COc1cccc(C2C(C(=O)OC(C)C)=C(C)NC3=C2C(=O)CC(c2ccccc2)C3)c1OC (stereo not given)	Dicer processing 7.6
COc1ccc(S(=O)(=O)N2CCSC2c2ccccc2Cl)cc1 (stereo not given)	Dicer processing 3.32
CCc1ccc(S(=O)(=O)Nc2ccc3oc(=O)sc3c2)cc1	Dicer processing 7.88
